According to PubChem BioAssay (NCATS):
Records with an inconclusive call do not appear. Active and inactive are the calls of the source. Calls follow the shape of the dose curve; as a rule, active = well fitted inhibition curve with a large enough effect; inconclusive = small, poorly fitted or top-dose-only effect; inactive = flat fitted curve, though single readings scatter.

target: Ubiquitin carboxyl-terminal hydrolase 1 (Homo sapiens) (UniProt O94782); test: Inhibitors of USP1/UAF1: Pilot qHTS (AID 504865); details: purified USP1/UAF1, Ub-rhodamine cleavage fluorescence; series mostly up to 114 µM; activity change, negative = inhibition: at the top concentration; also: nearly all actives have a fitted effect of over 35% in size;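 as to activity change, negative = inhibition: rhodamine fluorescence freed from ubiquitin-rhodamine substrate followed over time; top concentration of the series differs between compounds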
Sequence (O94782 whole entry, looked up): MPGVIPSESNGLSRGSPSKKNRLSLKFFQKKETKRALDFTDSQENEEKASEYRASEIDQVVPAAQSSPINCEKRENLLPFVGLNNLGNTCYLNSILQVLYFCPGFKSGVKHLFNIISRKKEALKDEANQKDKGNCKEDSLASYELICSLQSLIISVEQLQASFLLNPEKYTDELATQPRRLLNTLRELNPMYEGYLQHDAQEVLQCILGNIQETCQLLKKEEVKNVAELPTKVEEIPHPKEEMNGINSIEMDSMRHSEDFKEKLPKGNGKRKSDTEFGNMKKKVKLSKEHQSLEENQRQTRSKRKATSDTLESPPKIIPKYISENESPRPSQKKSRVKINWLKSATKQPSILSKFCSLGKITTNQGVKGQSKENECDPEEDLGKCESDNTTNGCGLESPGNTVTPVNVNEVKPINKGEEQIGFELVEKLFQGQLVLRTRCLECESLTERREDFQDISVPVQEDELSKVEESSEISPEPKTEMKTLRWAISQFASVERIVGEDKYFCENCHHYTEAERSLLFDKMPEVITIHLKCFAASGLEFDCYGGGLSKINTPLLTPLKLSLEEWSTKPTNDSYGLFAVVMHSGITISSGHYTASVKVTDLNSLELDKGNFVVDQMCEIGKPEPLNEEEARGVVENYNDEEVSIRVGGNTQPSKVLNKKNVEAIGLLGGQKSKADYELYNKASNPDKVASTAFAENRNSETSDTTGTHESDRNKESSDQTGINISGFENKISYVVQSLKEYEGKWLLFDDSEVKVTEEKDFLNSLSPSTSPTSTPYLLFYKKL
From the text: Deubiquitinating enzymes (DUBs) are a class of enzymes that can cleave isopeptide bond formed between the C-terminal carboxylate of ubiquitin and a lysine side-chain amino group on the target protein. Among them, ubiquitin specific proteases (USPs) constitute the largest DUB family. Human USPs are emerging as promising targets for pharmacological intervention because of their connection to a number of human diseases, including prostate, colon and breast cancer (1, 2), pediatric acute lymphoblastic leukemia (3), and familial cylindromatosis (4). The advantage of inhibiting USPs lies in the potential specificity of therapeutic intervention that can lead to better efficacy and reduce nonspecific side effects.
In a collaboration between the University of Delaware and the NIH Chemical Genomics Center, a high-throughput screen assay was developed to screen for USP1/UAF1 inhibitors. This miniaturized assay has a fluorescent read-out and is used to screen the NIH Molecular Libraries Small Molecule Repository (MLSMR) in order to identify a small molecule that inhibits USP1.
NIH Chemical Genomics Center [NCGC]
NIH Molecular Libraries Probe Centers Network [MLPCN]
Assay Submitter (PI): Zhihao Zhuang, University of Delaware
1. Priolo, C., et al. (2006) The isopeptidase USP2a protects human prostate cancer from apoptosis. Cancer Res 66, 8625-8632
2. Popov, N., et al. (2007) The ubiquitin-specific protease USP28 is required for MYC stability. Nat Cell Biol 9, 765-774
3. De Pitta, C., et al. (2005) A leukemia-enriched cDNA microarray platform identifies new transcripts with relevance to the biology of pediatric acute lymphoblastic leukemia. Haematologica 90, 890-898
4. Kovalenko, A., et al. (2003) The tumour suppressor CYLD negatively regulates NF-kappaB signalling by deubiquitination. Nature 424, 801-805
3 microliters of reagents (buffer in columns 3 and 4 as negative control and 1nM USP1/UAF1 complex in columns 1, 2, and 5-48) are dispensed into Greiner black solid bottom 1536-well assay plates. Compounds are then transferred via Kalypsys pin tool equipped with 1536-pin array (10nl slotted pins, V&P Scientific, San Diego, CA). Following an incubation step of 15 min at room temperature, 1ul of Ub-Rho substrate (150nM final concentration) is added to initiate the reaction. The plates are immediately centrifuged at 1000 rpm for 15 seconds, and subsequently transferred to a ViewLux high-throughput CCD imager (PerkinElmer) wherein kinetic measurements of fluorescence are acquired using 480 nm excitation/540 nm emission filter set (6 reads every 60 seconds, see Table 1). All reagents are diluted in an assay buffer consisting of 50mM HEPES (pH 7.8), 0.5mM EDTA, 0.1 mg/ml BSA, 1mM TCEP, and 0.01% Tween-20.
% is scaled to controls: 0 for no effect and ±100 for the full control effect; potency is read from the fitted curve at half-maximal effect.

Row | Structure (SMILES) | activity change, negative = inhibition | Potency
1 | CC[N+](CC)(CC)CCOc1ccc(/C=C\c2ccccc2)cc1 | -6.59% (inactive) | –
2 | CC(C)C[C@@H](NC(=O)[C@H](Cc1ccccc1)NC(=O)c1cnccn1)B(O)O | -4.05% (inactive) | –
3 | COc1cc(N)c(Cl)cc1C(=O)OCCCN1CCCCC1 | -7.6% (inactive) | –
4 | COc1ccccc1N1CCN(CCCCN2C(=O)CCC2=O)CC1 | -9.69% (inactive) | –
5 | N[C@H](C(=O)O)c1ccc(C(=O)O)cc1 | 7.24% (inactive) | –
6 | CC(C)NC[C@@H](O)COc1ccc(COCCOC(C)C)cc1 | – | inactive
7 | CCN(Cc1ccncc1)C(=O)[C@@H](CO)c1ccccc1 | -11.6% [at 54.9 µM] (inactive) | –
8 | COc1ccc2[nH]cc(CC(N)C(=O)O)c2c1 (stereo not given) | -7.43% (inactive) | –
9 | O=C(N/N=C\c1ccccc1O)c1ccccc1O | 10.6% (inactive) | –
10 | NCCOB(c1ccccc1)c1ccccc1 | – | inactive
11 | CC1(C)CC(=O)C([C@H]2C3=C(CC(C)(C)CC3=O)Oc3ccccc32)C(=O)C1 | -11.2% (inactive) | –
12 | C[C@H](C[C@H](N)C(=O)O)C(=O)O | -6.07% (inactive) | –
13 | O=C(O)COc1ccc(OCCNC[C@@H](O)COc2ccccc2)cc1 | -5.05% (inactive) | –
14 | CCOC(=O)[C@@]12C[C@@H]1/C(=N/O)c1ccccc1O2 | -11% (inactive) | –
15 | C[C@H](CCC(=O)O)[C@H]1CC[C@H]2[C@H]3C(CC[C@]12C)[C@@]1(C)CC[C@@H](O)C[C@H]1C[C@H]3O (stereo not given in full) | -7.66% (inactive) | –
16 | CCCCNC(=O)[C@@H]1Cc2ccccc2N1C(=O)[C@H](N)CC | 4.59% (inactive) | –
17 | O=C1c2ccccc2C(=O)c2c(NCCc3ccc(O)cc3)ccc(NCCc3ccc(O)cc3)c21 | -16.4% (inactive) | –
18 | CNC(=O)[C@H]1O[C@H](n2cnc3c(NCc4cccc(I)c4)ncnc32)[C@@H](O)[C@@H]1O | -10.9% (inactive) | –
19 | NC1(C(=O)O)C[C@@H](C(=O)O)[C@H](C(=O)O)C1 | -7.81% (inactive) | –
20 | CS(=O)(=O)Nc1c(O)ccc2c1CCC[C@H]2C1=NCCN1 | -7.29% (inactive) | –

Row | Structure (SMILES) | activity change, negative = inhibition | Potency
21 | CC(C)NC[C@H](O)c1ccc2ccccc2c1 | – | inactive
22 | CCCCCC(=O)O[C@H](CC(=O)O)C[N+](C)(C)C | 1.79% (inactive) | –
23 | N[C@@H](CSS(=O)(=O)O)C(=O)O | – | 39.8 µM (active)
24 | OC[C@H]1O[C@H](n2cnc3c(NC4CCCC4)nc(Cl)nc32)[C@@H](O)[C@@H]1O | -4.98% (inactive) | –
25 | CCCN(CCC)C[C@@H]1CCCCN1CCNC(=O)N1c2ccccc2C(=O)Nc2cccnc21 | 1.53% (inactive) | –
26 | COc1ccc([N+](=O)[O-])c2c1CCN2C(=O)CC[C@H](N)C(=O)O | -4.84% (inactive) | –
27 | C[C@H](N)C(=O)O | -9.89% (inactive) | –
28 | CC1OC(OC2C(CO)OC(OC3C(CO)OC(O)C(O)C3O)C(O)C2O)C(O)C(O)C1NC1C=C(CO)C(O)C(O)C1O (stereo not given) | -2.66% (inactive) | –
29 | c1ccc(N2CCN(CCCOc3ccc4c(c3)OCO4)CC2)cc1 | -12.1% (inactive) | –
30 | O=C(O)Cc1cc2ccccc2nc1C(=O)O | -11.2% (inactive) | –
31 | c1ccc2oc(C3=NCCN3)cc2c1 | -11.3% (inactive) | –
32 | CC[C@@H]1O[C@]2(C=C[C@@H]1C)C[C@H]1C[C@H](CC=C(C)[C@@H](O[C@@H]3C[C@H](OC)[C@H](O[C@@H]4C[C@H](OC)[C@H](O)[C@H](C)O4)[C@H](C)O3)[C@@H](C)C=CC=C3CO[C@@H]4[C@@H](O)C(C)=C[C@@H](C(=O)O1)[C@]34O)O2 | 4.62% [at 54.9 µM] (inactive) | –
33 | COc1ccc(-c2ccc(=N)n(CCCC(=O)O)n2)cc1 | 4.82% (inactive) | –
34 | Oc1cc2c(c(Cl)c1O)CCNCC2c1ccccc1 (stereo not given) | -13.5% (inactive) | –
35 | CC1O[C@@H](O[C@@H]2C(O)C[C@H](O[C@@H]3C(O)C[C@@H](OC4CC[C@@]5(C)C6CC(O)[C@@]7(C)C(C8=CC(=O)OC8)CC[C@@]7(O)C6CC[C@@H]5C4)OC3C)OC2C)CC(O)[C@H]1O (stereo not given in full) | -6.15% (inactive) | –
36 | O=C(O)c1ccc2c3c1cccc3c(=O)n1c3ccccc3nc21 | -13.7% (inactive) | –
37 | Nc1nc2c(nc(Br)n2[C@@H]2O[C@H]3COP(=O)(O)O[C@H]3[C@@H]2O)c(=O)[nH]1 | -6.58% (inactive) | –
38 | CCNC(=O)[C@H]1O[C@H](n2cnc3c(N)nc(NCCc4ccc(CCC(=O)O)cc4)nc32)[C@@H](O)[C@@H]1O | -5.49% (inactive) | –
39 | COC(=O)/C=C\c1cc(O)ccc1O | -14.4% (inactive) | –
40 | CC(C)SC(=N)N | -8.95% (inactive) | –
